Test results published in PubChem BioAssay (Tox21).
Records with an inconclusive call do not appear. The source made the active and inactive calls. The call rests on the fitted dose curve; in most records, active means well fitted curve in the direction sought with a large enough effect in the repeat runs; inconclusive means weak or mixed curves; inactive means no such curve, though single readings can be large; an effect the other way counts as inactive or inconclusive.

Legend:
[1] = qHTS RealTime-Glo MT Cell Viability Assay in HepG2 cells - 40 hour (AID 1224870); settings: RealTime-Glo luminescence; series mostly up to 76.8 µM; further: nearly all actives have a fitted effect of over 50% in size
In short: (§1)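 HepG2 cells mixed with RealTime-Glo MT reagents (NanoLuc plus cell-permeant prosubstrate) were seeded at 600 cells/well, incubated 5 h at 37 C/5% CO2, then pinned with compounds in DMSO; nonlytic luminescence tracked viability during 40 h treatment.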

[2] = A CellTox Green Cytotoxicity Assay to monitor cytotoxicity in HEK293 cells - 40 hour (AID 1224871); settings: CellTox Green fluorescence; series mostly up to 76.8 µM; further: nearly all actives have a fitted effect of over 45% in size
In short: (§2)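 Read-out: fluorescence of a cell-impermeant cyanine dye staining DNA of dead cells, proportional to cytotoxicity. HEK293, 600 cells/well with reagent, compound (23 nL DMSO) added after 5 h; reads at 0, 8, 16, 24, 32, 40 h.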

[3] = qHTS RealTime-Glo MT Cell Viability Assay in HEK293 cells - 16 hour (AID 1224872); settings: RealTime-Glo luminescence; series mostly up to 76.8 µM; further: top concentration of the series differs between compounds; nearly all actives have a fitted effect of over 50% in size
In short: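 HEK293 cells seeded with NanoLuc/prosubstrate reagent, rested 5 h at 37 C, then dosed and kept at 37 C up to 40 h. Nonlytic real-time luminescence from viable cells read at 0, 8, 16, 24, 32 and 40 h.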

[4] = qHTS RealTime-Glo MT Cell Viability Assay in HepG2 cells - 8 hour (AID 1224873); settings: RealTime-Glo luminescence; series mostly up to 76.8 µM; further: nearly all actives have a fitted effect of over 55% in size
In short: as §1

[5] = A CellTox Green Cytotoxicity Assay to monitor cytotoxicity in HEK293 cells - 24 hour (AID 1224875); settings: CellTox Green fluorescence; series mostly up to 76.8 µM; further: nearly all actives have a fitted effect of over 45% in size
In short: as §2

[6] = A CellTox Green Cytotoxicity Assay to monitor cytotoxicity in HepG2 cells - 16 hour (AID 1224876); settings: CellTox Green fluorescence; series mostly up to 76.8 µM; further: nearly all actives have a fitted effect of over 45% in size
In short: (§3)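 HepG2, 600 cells/well premixed w/ CellTox Green; 5 h settle, 37 C/5% CO2; pintool cpd add (DMSO); 37 C, 40 h; fluorescence read at 0, 8, 16, 24, 32, 40 h.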

[7] = qHTS RealTime-Glo MT Cell Viability Assay in HepG2 cells - 32 hour (AID 1224877); settings: RealTime-Glo luminescence; series mostly up to 76.8 µM; further: nearly all actives have a fitted effect of over 55% in size
In short: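 HepG2 cells (600/well) were dispensed with RealTime-Glo reagents, incubated 5 h at 37 °C, then treated with compounds in DMSO for up to 40 h. Nonlytic NanoLuc luminescence reflecting viable cells was read at each stated time point.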

[8] = A CellTox Green Cytotoxicity Assay to monitor cytotoxicity in HepG2 cells - 40 hour (AID 1224879); settings: CellTox Green fluorescence; series mostly up to 76.8 µM; further: nearly all actives have a fitted effect of over 40% in size
In short: as §3

[9] = A CellTox Green Cytotoxicity Assay to monitor cytotoxicity in HepG2 cells - 24 hour (AID 1224878); settings: CellTox Green fluorescence; series mostly up to 76.8 µM; further: nearly all actives have a fitted effect of over 45% in size
In short: as §3

[10] = qHTS RealTime-Glo MT Cell Viability Assay in HEK293 cells - 40 hour (AID 1224874); settings: RealTime-Glo luminescence; max response: hits give low values; further: nearly all actives have a fitted effect of over 50% in size
In short: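 Luminescence readout at each listed time point; HEK293, 600 cells/well, RealTime-Glo MT reagent added with cells; compounds pinned (23 nL in DMSO) after 5 h at 37 C; continuous culture at 37 C.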
On the % scale 0 is the no-effect control and ±100 the full control effect.

Nc1nc(-c2ccc([N+](=O)[O-])cc2)cs1
inactive: Potency [1] | Potency [2] | Potency [3] | Potency [4] | Potency [5] | Potency [6] | Potency [7] | Potency [8]

CCCCCCC(CO)CCCC (stereo unspecified)
inactive: Potency [1] | Potency [2] | Potency [3] | Potency [4] | Potency [5] | Potency [6] | Potency [7] | Potency [9] | Potency [8]

c1ccc2sc(SSc3nc4ccccc4s3)nc2c1
inactive: activity change, negative = cytotoxic [1] -0.0307% [at 15.8 µM] | cytotoxicity increase [2] 14.8% [at 15.8 µM] | activity change, negative = cytotoxicity [3] -1.01% [at 15.8 µM] | viability change, negative = cytotoxic [4] 2.86% [at 15.8 µM] | activity change [5] 14.2% [at 15.8 µM, hits give high values] | cytotoxicity increase [6] 2.16% [at 15.8 µM] | activity change, negative = cytotoxic [7] 1.02% [at 15.8 µM] | cytotoxicity [9] 3.43% [at 15.8 µM] | cytotoxicity increase [8] 16.6% [at 15.8 µM]

CC(=O)C(=O)CC(C)C
inactive: Potency [1] | Potency [2] | Potency [3] | Potency [4] | Potency [5] | Potency [6] | Potency [7] | Potency [9] | Potency [8]

CC(=O)OC(C)C[N+](C)(C)C (stereo unspecified)
inactive: Potency [1] | Potency [2] | Potency [3] | Potency [4] | max response [10] -1.13% | Potency [6] | Potency [7] | Potency [9]

CC(C)(C(=O)c1cccnc1)c1cccnc1
inactive: Potency [1] | Potency [2] | Potency [3] | Potency [4] | Potency [5] | Potency [6] | Potency [7] | Potency [9] | Potency [8]

CS(=O)(=O)c1ccc([C@@H](C[C@H]2CCC(=O)C2)C(=O)Nc2cnccn2)cc1Cl
inactive: Potency [1] | Potency [2] | Potency [3] | Potency [4] | max response [10] 0.0186% | Potency [6] | Potency [7] | Potency [9] | Potency [8]

C=CCOC(=O)COCCC(C)C
inactive: Potency [1] | Potency [2] | Potency [3] | Potency [4] | Potency [5] | Potency [6] | Potency [7] | Potency [9]

COC(C)(C)OC
inactive: Potency [1] | Potency [2] | Potency [3] | Potency [4] | Potency [5] | Potency [6] | Potency [7] | Potency [8]

O=c1[nH]c2cc(C(F)(F)F)c(N3CCOCC3)cc2n(CP(=O)(O)O)c1=O
inactive: Potency [1] | Potency [2] | Potency [3] | Potency [4] | Potency [5] | Potency [6] | Potency [7] | Potency [9]

CCOC(=O)c1ccc(NC(=O)CN2CCCCC2)cc1
inactive: Potency [1] | Potency [2] | Potency [3] | Potency [4] | max response [10] -19.4% | Potency [6] | Potency [9] | Potency [8]

Nc1nc2ccc(OC(F)(F)F)cc2s1
inactive: Potency [1] | Potency [2] | Potency [3] | Potency [4] | Potency [5] | Potency [6] | Potency [9]

CC(=O)NNC(C)=O
inactive: Potency [1] | Potency [2] | Potency [3] | Potency [4] | Potency [5] | Potency [6] | Potency [7] | Potency [8]

CCN(CC)c1cccc(O)c1
inactive: Potency [1] | Potency [2] | Potency [3] | Potency [4] | Potency [5] | Potency [6] | Potency [9]

CC(C)(C)C1(CCc2ccc(Cl)cc2)CO1 (stereo unspecified)
inactive: Potency [1] | Potency [2] | Potency [3] | Potency [4] | max response [10] -16.7% | Potency [7]

O=C(O)CN1C(=O)c2cccc3cccc(c23)C1=O
inactive: Potency [1] | Potency [2] | Potency [3] | Potency [4] | max response [10] 9% | Potency [6] | Potency [7] | Potency [9] | Potency [8]

COc1cc(OC)c2ccc(=O)oc2c1
inactive: Potency [1] | Potency [2] | Potency [3] | Potency [4] | max response [10] -23.1% | Potency [7] | Potency [9]

CC12CC3CC(C)(C1)CC(N)(C3)C2
inactive: Potency [1] | Potency [2] | Potency [3] | Potency [4] | max response [10] 3.93% | Potency [6] | Potency [7] | Potency [8]

O=C(Nc1ccc(C(=O)O)c(O)c1)c1ccccc1
inactive: Potency [1] | Potency [2] | Potency [3] | Potency [4] | Potency [5] | Potency [6] | Potency [7] | Potency [9] | Potency [8]

COC(=O)c1sccc1S(N)(=O)=O
inactive: Potency [1] | Potency [2] | Potency [3] | Potency [4] | max response [10] -18.1% | Potency [6] | Potency [9]

SCCc1cnccn1
inactive: Potency [1] | Potency [2] | Potency [3] | Potency [4] | Potency [5] | Potency [7] | Potency [9] | Potency [8]

CCCCCCCCCCCCCCCC(=O)OCC
inactive: Potency [1] | Potency [2] | Potency [3] | max response [10] 0.513% | Potency [5] | Potency [6] | Potency [7] | Potency [9] | Potency [8]

OCC(CO)n1cnc(-c2ccc(F)cc2)c1-c1ccnc(Oc2ccccc2)n1
inactive: Potency [1] | Potency [2] | Potency [3] | Potency [4] | Potency [5] | Potency [7] | Potency [9] | Potency [8]

CCOC(=O)N1CCC(Nc2ccc(Cl)cc2N)CC1
inactive: Potency [1] | Potency [2] | Potency [3] | max response [10] -19% | Potency [5] | Potency [6] | Potency [9]

O=CNNC=O
inactive: Potency [1] | Potency [2] | Potency [3] | max response [10] 10.2% | Potency [6] | Potency [7] | Potency [9] | Potency [8]
